Measurements taken from PubChem BioAssay (Tox21).
Where “and” joins values, the source holds several entries; their conditions need not be identical. Equal entries are not always repeated. Records with an inconclusive call do not appear. A call without a number means that no potency is given here. Values without a mark were called inactive. Calls of active or inactive are those of the source. The call rests on the fitted dose curve; in most records, active means well fitted cell-killing curve with a large enough effect in the repeat runs; inconclusive means weak or mixed curves, or effect the other way; inactive means flat fitted curve, though single readings scatter.

Tests used:
[1] = cAMP Responsive Elements (CRE) small molecule antagonists, cell-based qHTS assay: qHTS cell viability counter screen (AID 2060913); further: nearly all actives have a fitted effect of over 40% in size; further: potency means the concentration at half of the fitted maximal effect
How it was run: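 CRE-bla HEK293T cells (2,000/well, 18 h) given compound plus NKH477 0.25 uM final for 3 h at 37C; viability counter-screen by CellTiter-Glo luminescence in same wells after 30 min.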

[2] = cAMP Responsive Elements (CRE) small molecule agonists, cell-based qHTS assay: qHTS cell viability counter screen (AID 2060914);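 further: viability read after 3 h of compound exposure; nearly all actives have a fitted effect of over 50% in size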
How it was run: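 HEK 293T CRE-bla; DMEM + 10% dialyzed FBS, 25 mM HEPES; 18 h pre-incubation; compound 3 h, 37 °C/5% CO2; CellTiter-Glo added after reporter read; luminescence after 30 min RT.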

Compound	Potency [1]	Potency [2]	viability change, negative = cytotoxic [1]	activity change, negative = cytotoxicity [2]
CCC(Cl)C(Cl)C(Cl)CC(Cl)C(Cl)C(C)Cl (stereo unspecified)	inactive	inactive	–	–
O=C(c1ccc(F)cc1)C1CCN(CCn2c(=O)[nH]c3ccccc3c2=O)CC1	inactive	inactive	–	–
C[CH2][Ge]([Cl])([CH2]C)[CH2]C	inactive	inactive	–	–
O=C1c2cccc3c2[C@H](CCC3)CN1[C@@H]1CN2CCC1CC2	inactive	inactive	–	–
C#CC(C)(CC)OC(=O)c1ccccc1C(=O)O (stereo unspecified)	inactive	inactive	–	–
CC(C)(Sc1cc(C(C)(C)C)c(O)c(C(C)(C)C)c1)Sc1cc(C(C)(C)C)c(O)c(C(C)(C)C)c1	inactive	inactive	–	–
NC(CO)(CO)CO	inactive	inactive	–	–
O=[N+]([O-])c1ccc(O)c2ncccc12	inactive	inactive	–	–
CN1CCN(CCCN2c3ccccc3Sc3ccc(Cl)cc32)CC1	inactive	inactive	–	–
FC(F)OC(Cl)C(F)(F)F (stereo unspecified)	inactive	inactive	–	–
CCN(Cc1ccccc1)c1ccccc1	inactive	inactive	–	–
C=C/C(C)=C/C/C=C(\C)CCC=C(C)C	inactive	inactive	–	–
CCCCCCCCCCCCCCCCCBr	–	–	1.85% [at 18.9 µM]	1.37% [at 18.9 µM]
O=NN(CCCl)C(=O)NCCCl	inactive	inactive	–	–
ICCc1ccccc1	inactive	inactive	–	–
CC(C)OC(=O)C(O)(CC(=O)O)CC(=O)O	inactive	inactive	–	–
ClC(Cl)(Cl)c1ccc(C(Cl)(Cl)Cl)cc1	inactive	inactive	–	–
C=CC(C)(CCC=C(C)C)OC(=O)CC (stereo unspecified)	inactive	inactive	–	–
CCC(C)(CCC(C)C)C(=O)[O][Sn]([CH3])([CH3])[O]C(=O)C(C)(CC)CCC(C)C (stereo unspecified)	inactive	inactive	–	–
CCC(C)C(=O)OCCc1ccccc1 (stereo unspecified)	inactive	inactive	–	–
CC(C)c1ccccc1O	inactive	inactive	–	–
O=c1c(-c2ccc(O)cc2)coc2cc(O)ccc12	inactive	inactive	–	–
C[C@H](NC(CCc1ccccc1)C(=O)O)C(=O)N1CCC[C@H]1C(=O)O (stereo partly specified)	inactive	inactive	–	–
C[N+](C)(C)CC(O)CCl (stereo unspecified)	inactive	inactive	–	–
Nc1ccc(N=Nc2ccc(N)cc2)cc1	inactive	inactive	–	–
C=CC(=O)OCCCC	inactive	inactive	–	–
COc1cc2nc(N3CCN(C(=O)C4COc5ccccc5O4)CC3)nc(N)c2cc1OC (stereo unspecified)	inactive	inactive	–	–

Compound	Potency [1]	Potency [2]	viability change, negative = cytotoxic [1]	activity change, negative = cytotoxicity [2]
O=C1OC(=O)c2ccccc21	inactive	inactive	–	–
CC(=O)N[C@H]1[C@H]([C@H](O)[C@H](O)CO)OC(C(=O)O)=C[C@@H]1N=C(N)N	inactive	inactive	–	–
CC(C)c1ccccc1	inactive	inactive	–	–
OCC#CCO	inactive	inactive	–	–
O=C(O)CCN(C1(C(=O)NO)CCCC1)S(=O)(=O)c1ccc(Oc2ccc(F)cc2)cc1	inactive	inactive	–	–
CN1CCCN=C1COC(=O)C(O)(c1ccccc1)C1CCCCC1 (stereo unspecified)	inactive	inactive	–	–
Cc1cccc(C)c1NC(=O)CC12CCCN1CCC2	inactive	inactive	–	–
CC(=O)[C@H]1CC[C@H]2[C@@H]3CCC4=CC(=O)CC[C@]4(C)[C@H]3CC[C@]12C	60.8 µM (active) and 61.1 µM (active)	inactive	–	–
Clc1cc(Cl)c(Cl)nc1Cl	inactive	inactive	–	–
NCCN	inactive	inactive	–	–
CCC(C)(CCC(C)C)C(=O)[O-].CCC(C)(CCC(C)C)C(=O)[O-].[Zn+2] (stereo unspecified)	inactive	inactive	–	–
CCCCOC(=O)[C@@H](C)Oc1ccc(Oc2ccc(C(F)(F)F)cn2)cc1	inactive	inactive	–	–
CC1(C)CC(=O)CC(C)(C)N1	inactive	inactive	–	–
Oc1c(Br)cc(Br)c2cccnc12	inactive	inactive	–	–
Nc1ccc(Nc2ccccc2)cc1	inactive	inactive	–	–
CC(C)(C)c1n[nH]c(=O)n(N)c1=O	inactive	inactive	–	–
CC(C)COC(=O)C(C)C	inactive	inactive	–	–
CN(Cc1ccc(C(C)(C)C)cc1)Cc1cccc2ccccc12	inactive	inactive	–	–
CC(C(=O)O)c1ccc2c(c1)Cc1cccnc1O2 (stereo unspecified)	inactive	inactive	–	–
Cc1cc(=O)oc2cc(O)ccc12	inactive	inactive	–	–
CC(=O)O[C@H]1C[C@@H]2CC[C@@H]3[C@H](CC[C@@]4(C)[C@H]3C[C@H]([N+]3(C)CCCCC3)[C@@H]4OC(C)=O)[C@@]2(C)C[C@@H]1N1CCCCC1	inactive	inactive	–	–
CCC(=O)OC(=O)CC	inactive	inactive	–	–
NC[C@H]1O[C@H](O[C@H]2[C@H](O)[C@@H](O[C@H]3O[C@H](CO)[C@@H](O)[C@H](N)[C@H]3O)[C@H](N)C[C@@H]2N)[C@H](O)[C@@H](O)[C@@H]1O	–	–	-0.639% [at 8.39 µM]	14.7% [at 8.39 µM]
COc1ccc(OC)c(N=Nc2c(O)ccc3ccccc23)c1	inactive	inactive	–	–
c1cnc(N2CCN(Cc3ccc4c(c3)OCO4)CC2)nc1	inactive	inactive	–	–
O=C(O)c1ccccc1C(=O)O	inactive	inactive	–	–
